Drawing on PubChem BioAssay (Tox21), this text covers Potency and activity change, positive = activation for 28 compounds.

Assay [1] can be described thus: qHTS assay to identify small molecule agonists of the hypoxia (HIF-1) signaling pathway - cell viability counter screen (AID 1224844; calls by dose curve; note: nearly all actives have a fitted effect of over 50% in size; note: potency is the fitted concentration of half-maximal effect). The method in brief:
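Cytotoxicity was measured in parallel with the HRE-driven beta-lactamase readout: after 17 hrs of compound exposure at 37C, HRE-bla ME-180 cells received CellTiter-Glo and luminescence was recorded 30 min later.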
Background: Quantitative high-throughput screening tests each substance at several concentrations.

A short description of assay [2]: qHTS assay to identify small molecule agonists of H2AX (AID 1224845; active = well fitted activation curve with a large enough effect in the signal ratio in the repeat runs, not every such curve was filed as active; the % refers to the signal ratio). The gist of the method: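 Wild-type CHO-K1 cells, plated overnight, exposed 3hr at 37C to 15 concentrations (0.76% DMSO final). Lysed, then HTRF anti-pH2AX (S139) cryptate and anti-H2AX-d2 antibodies, 24 hr room temperature; 665/620 nm emission read.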
The nature of assay [3]: qHTS assay to identify small molecule agonists of the hypoxia (HIF-1) signaling pathway (AID 1224846; active = well fitted activation curve with a large enough effect in the signal ratio in the repeat runs, not every such curve was filed as active; the % refers to the signal ratio). The method in brief: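 Compounds from the Tox21 10K library, dissolved in DMSO, are tested for induction of a hypoxia response element–controlled beta-lactamase reporter in ME-180 cells. Exposure lasts 17 hrs at 37C after a 5 hr settling period, followed by CCF4-AM FRET substrate.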

Assay [4] is described as follows: qHTS assay to identify small molecule agonists of H2AX - cell viability counter screen (AID 1224847; calls by dose curve; note: top concentration of the series differs between compounds; nearly all actives have a fitted effect of over 30% in size). The method in brief:
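CHO-K1 cells plated overnight at 37C, then exposed 3 h at 37C to compounds at 15 concentrations (0.76% DMSO final). Viability by CellTiter-Glo luminescence after 30 min at room temperature.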

The nature of assay [5]: qHTS assay to identify small molecule antagonists of the estrogen related receptor (ERR) signaling pathway from Tox21 library (AID 1224848). Note: nearly all actives have a fitted effect of over 50% in size. Note: potency is the fitted concentration of half-maximal effect. The gist of the method: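 Compounds dissolved in DMSO are pin-transferred onto ERR reporter cells (2,000 per well) that have settled for 6 h at 37 C. Plates then incubate 18 h at 37 C before ONE-Glo luciferase reagent and a luminescence read 30 min later.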

Assay [6] is described as follows: qHTS RealTime-Glo MT Cell Viability Assay in HEK293 cells - 32 hour (AID 1224868). Note: top concentration of the series differs between compounds; nearly all actives have a fitted effect of over 50% in size. The method in brief:
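Tox21 10K qHTS, HEK293, 600 cells/well, RealTime-Glo reagent co-dispensed with cells; 5 h preincubation, compound by pintool, 37 C, luminescence at 0–40 h.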

Assay [7] is described as follows: A CellTox Green Cytotoxicity Assay to monitor cytotoxicity in HEK293 cells - 0 hour (AID 1224869). Note: nearly all actives have a fitted effect of over 50% in size. The method in brief:
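Cells (HEK293, 600/well) and dye reagent are dispensed together. After 5 h at 37 C, 23 nL compound is pinned in. Plates stay at 37 C for 40 h with fluorescence read at 0h, 8h, 16h, 24h, 32h and 40h.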

Assay [8] in a line: qHTS RealTime-Glo MT Cell Viability Assay in HepG2 cells - 40 hour (AID 1224870). Note: nearly all actives have a fitted effect of over 50% in size. The method in brief:
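HepG2 cells (600/well) mixed with RealTime-Glo MT reagent, settled 5 h at 37 C/5% CO2 before compound addition. Nonlytic NanoLuc luminescence from viable-cell prosubstrate reduction read repeatedly during 40 h treatment at 37 C.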

A short description of assay [9]: qHTS assay to identify small molecule agonists of the estrogen related receptor (ERR) signaling pathway from Tox21 library (AID 1224849; calls by dose curve; note: nearly all actives have a fitted effect of over 15% in size). To be noted: ERR reporter cell line, ONE-Glo luciferase, 18 h; at 92.4 µM (top of the series) unless noted. The gist of the method:
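Cells carrying the ERR reporter were plated and allowed to settle for 6 h, exposed to library compounds for 18 h at 37 C, then lysed with ONE-Glo and luminescence measured.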

Assay [10] in a line: qHTS RealTime-Glo MT Cell Viability Assay in HepG2 cells - 24 hour (AID 1224867). Note: nearly all actives have a fitted effect of over 50% in size. The method in brief:
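Cells + NanoLuc/prosubstrate dispensed (600 cells/well) → 5 h at 37 C/5% CO2 → compounds in DMSO transferred → 40 h incubation at 37 C, luminescence read at 0, 8, 16, 24, 32, 40 h.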

Values without a mark were called inactive. Results filed as inconclusive are left out. Active and inactive are the calls of the source. Unless noted, calls come from the whole dose curve; as a rule, active = well fitted curve in the direction sought with a large enough effect in the repeat runs; inconclusive = weak or mixed curves; inactive = no such curve, though single readings can be large; an effect the other way counts as inactive or inconclusive.
% is set by controls: 0 for no effect and ±100 for the full control effect.

`Nc1ccc([N+](=O)[O-])c(C(F)(F)F)c1`: the Potency entry in assay [1], in [2], in assay [3], in assay [4], in assay [5] and in [6] was “inactive” each time. The Potency result in assay [7] and in [8] was “inactive” throughout.
Take `c1cc(CCCc2ccncc2)ccn1`: the Potency result in [1], in assay [2], in [3], in assay [4], in assay [10] and in [6] was “inactive” throughout. The Potency result in assay [7] and in [8] was “inactive” in each case. Further, in [9], the activity change, positive = activation was -26.9%.
With `O=CC1CC=CCC1` (stereo not given), the Potency entry in [1], in [2], in [3], in [4], in assay [10] and in assay [6] was “inactive” each time. Besides, the Potency result in assay [7] and in assay [8] was “inactive” throughout.
Turning to `Cc1ccccc1S(=O)(=O)O`, the Potency result in [1], in assay [2], in [3], in assay [4], in [10] and in assay [6] was “inactive” throughout. Besides, the Potency result in assay [7] and in [8] was “inactive” in each case.
With `CCCCC(CC)COC(=O)CCCCCCCCC(=O)OCC(CC)CCCC` (stereo not given), the Potency entry in [1], in assay [2], in assay [3], in assay [4], in assay [5] and in assay [10] was “inactive” each time. For the same compound, the Potency entry in [7] and in assay [8] was “inactive” each time.
Regarding `Nc1ncn([C@H]2C[C@H](O)[C@@H](CO)O2)c(=O)n1`, the Potency entry in [1], in [2], in assay [3], in [4], in assay [10] and in assay [6] was “inactive” in each case. Besides, the Potency result in assay [7] and in [8] was “inactive” each time.
Consider `COCCCN1CCC(NC(=O)c2cc(Cl)c(N)c3c2OCC3)CC1`, for which the Potency result in [1], in assay [2], in assay [3], in assay [4], in assay [5] and in [10] was “inactive” throughout. Besides, the Potency entry in [8] is “inactive”.
Turning to `COC(=O)c1ccc(I)cc1S(=O)(=O)NC(=O)Nc1nc(C)nc(OC)n1`, the Potency result in assay [1], in [2], in assay [3], in [4], in assay [10] and in assay [6] was “inactive” in each case. Also, the Potency entry in assay [7] and in assay [8] was “inactive” each time.
Regarding `O=C1c2ccccc2S(=O)(=O)N1CCCCN1CCN(c2ncccn2)CC1`, the Potency entry in assay [1], in assay [2], in assay [3], in assay [4], in assay [10] and in [6] was “inactive” throughout. Besides, the Potency entry in assay [7] and in assay [8] was “inactive” in each case.
As for `CCCCC(CC)COC(=O)COc1ccc(Cl)cc1Cl` (stereo not given), the Potency result in assay [1], in [2], in assay [3], in [4], in assay [10] and in assay [6] was “inactive” each time. In addition, the Potency result in [7] and in [8] was “inactive” in each case.
Take `CC(CC=O)c1ccccc1` (stereo not given): the Potency entry in assay [1], in assay [2], in assay [3], in assay [4], in [10] and in assay [6] was “inactive” each time. Moreover, the Potency result in [7] and in assay [8] was “inactive” in each case.
On to `CCCCCCCN`, for which the Potency result in assay [1], in assay [2], in [3], in assay [4], in [10] and in [6] was “inactive” throughout. Further, the Potency entry in assay [7] and in [8] was “inactive” each time.
Take `CCCCCCCCCCCC(=O)OC[C@@H](O)[C@H]1OC[C@H](OCCO)[C@H]1OCCO`: the Potency entry in assay [1], in [2], in assay [3], in [4], in assay [10] and in assay [6] was “inactive” each time. In addition, the Potency entry in assay [7] and in assay [8] was “inactive” each time.
Turning to `CC(C)(COC(=O)c1ccccc1)COC(=O)c1ccccc1`, the Potency result in assay [1], in assay [2], in [3], in [4], in assay [10] and in [6] was “inactive” throughout. Further, the Potency result in [7] and in assay [8] was “inactive” each time.
Turning to `CN(C)CCN(Cc1ccc(Cl)cc1)c1ccccn1`, the Potency result in [1], in [2], in assay [3], in assay [4], in [10] and in assay [6] was “inactive” throughout. Moreover, the Potency result in assay [7] and in [8] was “inactive” throughout.
Regarding `CCc1c(C(=O)NN2CCCCC2)nn(-c2ccc(Cl)cc2Cl)c1-c1ccc(Br)cc1`, the Potency is 21.9 µM (active) in assay [1] and 1.22 µM (active) in assay [5]. Besides, the Potency entry in [2], in assay [3], in assay [4] and in assay [7] was “inactive” each time.
`NCc1ccccc1Sc1ccccc1CO`: the Potency entry in [1], in [2], in assay [3], in [4], in assay [10] and in assay [6] was “inactive” throughout. In addition, the Potency result in assay [7] and in [8] was “inactive” throughout.
Consider `Nc1ccccc1S(=O)(=O)c1ccccc1`, for which the Potency result in assay [1], in assay [2], in assay [3], in [4], in assay [6] and in assay [7] was “inactive” throughout. The Potency result in assay [8] is “inactive”. Further, the activity change, positive = activation in assay [9] was -20.8%.
As for `OCCNCc1ccccc1`, the Potency entry in [1], in assay [2], in [3], in assay [4], in assay [10] and in assay [6] was “inactive” throughout. For the same compound, the Potency result in [7] and in assay [8] was “inactive” in each case.
As to `CCCCO`, the Potency result in [1], in assay [2], in assay [3], in [4], in [10] and in assay [6] was “inactive” in each case. Moreover, the Potency entry in assay [7] and in assay [8] was “inactive” each time.
On to `C=C1[C@H]2CC[C@@H]3[C@H]2C(C)(C)CCC[C@]13C`, for which the Potency result in [1], in [2], in assay [3], in assay [4], in [10] and in [6] was “inactive” throughout. The Potency entry in assay [7] and in assay [8] was “inactive” each time.
Turning to `CCCCCCOC(=O)NC(=N)c1ccc(NCc2nc3cc(C(=O)N(CCC(=O)OCC)c4ccccn4)ccc3n2C)cc1`, the Potency was 23.9 µM (active) in [1] and 13.3 µM (active) in assay [5]. Besides, the Potency entry in assay [2], in assay [3], in assay [4], in assay [7] and in assay [8] was “inactive” throughout.
As to `S=C([S-])NCCNC(=S)[S-].[Mn+2]`, the Potency result in assay [1], in [2], in [3], in [4], in assay [10] and in assay [7] was “inactive” throughout. For the same compound, in [8], the Potency result is “inactive”.
In the case of `Cc1cccc(C)c1NC(=O)CN(CC(=O)O)CC(=O)O`, the Potency result in assay [1], in assay [2], in assay [3], in assay [4], in assay [10] and in assay [8] was “inactive” each time.
Consider `COc1ccc2cccc(CCNC(C)=O)c2c1`, for which the Potency result in assay [1], in assay [2], in [3], in assay [4], in assay [10] and in assay [7] was “inactive” in each case. Moreover, in assay [8], the Potency entry is “inactive”.
Regarding `CC(C)O.CC(C)O.CCOC(=O)/C=C(\C)O.CCOC(=O)/C=C(\C)O.[Ti]`, the Potency entry in assay [1], in [2], in assay [3], in assay [4], in assay [10] and in [6] was “inactive” in each case. Besides, the Potency entry in assay [7] and in [8] was “inactive” in each case.
Consider `O=[N+]([O-])c1ccc2[nH]ncc2c1`, for which the Potency result in assay [1], in assay [2], in assay [3], in assay [4], in [10] and in assay [7] was “inactive” each time. In addition, in assay [8], the Potency entry was “inactive”.
In the case of `CN(C)CCN(Cc1ccsc1)c1ccccn1`, the Potency result in assay [1], in assay [2], in [3], in [4], in assay [10] and in assay [6] was “inactive” in each case. The Potency result in assay [8] is “inactive”.
